# In the library only some 3.2% were active in any assay of this set; here they are far more common.
# EBV LMP1 NFkB: reduces LMP1-driven NF-kappaB luciferase signal; LMP1-induced NF-kappaB luciferase reporter cells, luminescence; inhibition, % at 12.5 µM; 0.69% of 350,000 active; in the data active = inhibition above about 41%; inconclusive = no clear call, values can overlap the other calls
# LGR2 antag: inhibitors of bursicon-induced Drosophila LGR2 receptor cAMP signaling; AID 720647; 0.35% of 380,000 active; HEK293 LGR2, CRE-luciferase, bursicon-stimulated, 4 h; inhibition, % at 9.99 µM;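 active = drop in luminescence signal, shown as inhibition above about 50% in the replicate tests, limit read from the data, passing the limit was not always enough; inconclusive = probably only some replicates passing the limit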;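 also: agonist challenge used bursicon conditioned medium at about half maximal strength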
# TROY signal inh: blocks TROY-dependent signaling in reporter cells | Q293 LMP1-TROYcd NF-kB luciferase reporter, 4 h | inhibition, % at 10 µM | AID 1347056 | 0.98% of 360,000 active;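 active = compounds whose plate-normalised and pattern-corrected inhibition of the luciferase reporter signal at the single screening dose is 50% or more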
# EWS-Fli block: EWS/Fli transcriptional activity inhibition. A673 NR0B1-luciferase reporter, viability-normalised. inhibition, % at 12.6 µM. 0.67% of 350,000 active. AID 651661;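 active = mean inhibition of at least 50% after viability correction, with every replicate also passing that limit; inconclusive = mean reaches 50% but only one of two replicates passes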;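 also: firefly luciferase signal divided by Alamar Blue viability fluorescence both relative to DMSO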
# PAX8 reporter: inhibitors of PAX8 transcriptional activity in RMG-I cells | RMG-I TPO-luciferase reporter, SteadyGlo, 24 h | inhibition, % at 12.6 µM | 1.2% of 360,000 active;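 active = mean replicate inhibition at least 60% with every replicate also reaching 60%; inconclusive = only one of the two criteria is met; inactive = mean below 60% and not all replicates reaching 60%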;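 also: luciferase light reporting Pax8 driven TPO promoter activity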
# TWEAK Fn14 block: blocks TWEAK-Fn14 interaction in a reporter cell assay. AID 1159606. 2% of 360,000 active. inhibition, % at 10 µM. TWEAK-stimulated Fn14 reporter cells, luciferase luminescence, 8 h; in the data active = inhibition above about 50%
# A number is an active result; . = inactive; ? = inconclusive; / = not tested or not shown; ! = not active in a repeat.
SMILES,EBV LMP1 NFkB,LGR2 antag,TROY signal inh,EWS-Fli block,PAX8 reporter,TWEAK Fn14 block
O=C1NC(=O)C2(CCCc3ccc(N(CCCl)CCCl)cc32)N1 (centres undefined),.,.,.,.,.,.
COc1ccc(C(c2nnnn2-c2ccc(OC)cc2)N2CCC(n3c(=O)[nH]c4ccccc43)CC2)cc1 (centres undefined),/,.,.,.,.,.
CC=Cc1ccc2n(c1=O)C[C@H]1[C@H](CO)[C@@H](C(=O)OC)[C@@H]2N1CC1CCOCC1 (mixture of isomers),/,.,/,.,.,/
CN1CCN(c2ccc3c(c2)S(=O)(=O)c2ccccc2C3=O)CC1,.,.,.,.,.,.
COc1cc2c(cc1/C=C/[N+](=O)[O-])OCO2,.,103,62,.,.,64
COC(=O)[C@H]1[C@H](CO)[C@H]2Cn3c(ccc(-c4ccccc4)c3=O)[C@@H]1N2CC1CC1,/,.,/,.,/,/
COC(=O)[C@@H]1[C@@H](CO)[C@@H]2Cn3c(ccc(-c4ccc(F)cc4)c3=O)[C@H]1N2Cc1ccccc1,/,.,/,.,.,/
O=c1[nH]c2ccccc2n1C1CCN(C(CCc2ccccc2)c2nnnn2C2CCCCC2)CC1 (centres undefined),/,94,53,.,.,69
CCOC(=O)[C@]12Cc3cc4c(cc3[C@H]1N(Cc1ccccc1)C(=O)c1ccccc12)OCO4,.,.,.,.,.,.
COc1cccc(-c2ccc([C@H]3[C@@H](CO)N4CCCCN(C(=O)Cc5ccncc5)C[C@@H]34)cc2)c1,/,.,/,/,.,/
O=C(Cc1ccccc1)N1CC2(C1)[C@H](c1ccccc1)[C@@H](CO)N2Cc1cccc(F)c1,/,.,/,.,.,/
Nc1ccc(-c2ccccc2)cc1,.,.,.,.,.,.
COC(=O)[C@H]1[C@H](CO)[C@H]2Cn3c(ccc(C4=CCCCC4)c3=O)[C@@H]1N2CC1CCCCC1,/,.,/,.,/,/
CCOC(=O)[C@]12Cc3c(cc(OC)c(OC)c3OC)[C@H]1N(C1CCCCC1)C(=O)c1ccccc12,/,?,.,.,89,.
COc1cc2c(c(OC)c1OC)-c1ccc(O)c(=O)cc1C(NC(C)=O)CC2 (centres undefined),.,.,.,59,85,.
O=c1[nH]c2ccccc2n1C1CCN(C(c2cccc3ccccc23)c2nnnn2-c2ccc3c(c2)OCCO3)CC1 (centres undefined),/,.,.,.,98,.
CC(C)(O)/C=C/C(=O)C(C)(O)C1C(O)CC2(C)C3CC=C4C(C=C(O)C(=O)C4(C)C)C3(C)C(=O)CC12C (centres undefined),45,88,70,.,91,90
COc1cccc(-c2ccc3c(c2)C2c4cnnn4-c4ccccc4C(=O)N2CC3)c1 (centres undefined),/,.,/,59,.,/
COc1ccccc1OCC(=O)Nc1ccc(Cl)cc1C(=O)c1ccccc1,.,.,.,/,/,107
COc1ccc(-n2nnnc2C(c2cc3ccccc3o2)N2CCC(n3c(=O)[nH]c4ccccc43)CC2)cc1 (centres undefined),/,76,68,.,.,103
COc1cc2cc(C(=O)N3CC(COS(C)(=O)=O)c4ccc(O)cc43)[nH]c2c(OC)c1OC (centres undefined),90,/,72,/,/,108
CCOC(=O)[C@]12Cc3cc(Cl)ccc3[C@H]1N(C1CCCCC1)C(=O)c1cc(OC)ccc12,/,101,63,68,105,102
CCN1C[C@]2(C)CC[C@H](O)[C@]34C1[C@H](C[C@H]23)[C@@]1(O)C[C@H](OC)[C@H]2C[C@@H]4[C@@H]1C2O (some centres undefined),90,.,.,.,.,.
COCC(=O)N1[C@@H]2Cn3c(ccc(C4=CCCC4)c3=O)[C@H]1[C@@H](C(=O)OC)[C@@H]2CO,/,.,/,.,.,/
O=C1NC(=O)N(c2ccccc2)C(=O)/C1=C/C=C/c1ccco1,.,.,.,60,.,.
SMILES,EBV LMP1 NFkB,LGR2 antag,TROY signal inh,EWS-Fli block,PAX8 reporter,TWEAK Fn14 block
CCCC[C@@H](C)C[C@@H](C)C(=O)N(C)[C@@H](CC(C)C)C(=O)N[C@H](C(=O)N(C)[C@H](C(=O)N1C[C@@H](O)C[C@H]1C(=O)N1C(=O)C=C[C@@H]1C)C(C)C)C(C)OC(C)=O (some centres undefined),.,/,.,/,/,51
O=c1[nH]c(O)c(/C=C2/C=CC(c3cc(Cl)ccc3Cl)=N2)c(=O)[nH]1,.,.,85,.,.,.
c1ccc(CCn2nnnc2CN2CCC(n3nnc4ccccc43)CC2)cc1,.,/,.,/,/,.
O=C(O)[C@H]1[C@H](CO)[C@H]2Cn3c(ccc(-c4ccccc4)c3=O)[C@@H]1N2CC1CCCCC1,/,.,/,.,.,/
CC(C)OCCCNC(=O)c1c(N)n(Cc2cccs2)c2nc3ccccc3nc12,.,/,.,/,/,.
CC(=O)c1ccc2c(c1)C1C(Cl)C(Sc3ccccc3[N+](=O)[O-])CC1C(c1ccccc1[N+](=O)[O-])N2 (centres undefined),.,/,.,/,63,.
COCc1cc(OC(=O)N(C)C)nc2c1c(C)nn2C,.,.,57,.,.,.
CCOC(=O)CC(NC(=O)C(Cc1ccc(N(CCCl)CCCl)cc1)NC(C)=O)C(=O)OCC (centres undefined),55,.,.,68,.,.
Oc1c(Br)cc(-c2ccccc2)cc1Br,.,.,.,.,.,.
COC(=O)[C@H]1[C@H](CO)[C@H]2Cn3c(ccc(-c4ccccc4F)c3=O)[C@@H]1N2Cc1ccccc1,/,.,/,.,.,/
COCC#Cc1ccc([C@@H]2[C@@H](CO)N3CCCCN(C(=O)Cc4ccccn4)C[C@@H]23)cc1,/,.,/,.,.,/
Cc1ccc(C(=O)N[C@@H](C)CN2C3=NC[C@@H](Cc4ccccc4)N3C[C@H]2Cc2ccc(O)cc2)cc1Br,/,.,/,.,111,/
COC(=O)C1=C(c2ccc(F)cc2OCc2ccccc2)C[C@@H]2CC[C@H]1N2C(=O)N1CCC(O)(c2ccc(Cl)cc2)CC1,.,.,.,.,.,56
C[C@H]1CCC[C@@H](O)CCC/C=C/c2cc(O)cc(O)c2C(=O)O1,.,.,.,/,/,59
COC(=O)[C@@H]1[C@@H](CO)[C@@H]2Cn3c(ccc(-c4cccnc4)c3=O)[C@H]1N2S(=O)(=O)c1ccccc1F,/,.,/,.,.,/
COC(=O)[C@H]1[C@H](CO)[C@H]2Cn3c(ccc(-c4ccccc4F)c3=O)[C@@H]1N2,/,.,/,.,.,/
CCCCCn1c(=O)c(C(=O)Nc2ccccc2S(N)(=O)=O)c(O)c2ccccc21,.,.,.,.,83,59
CC1(C)C[C@H]2C=C(C=O)[C@]3(C=O)C[C@]3(C)[C@H]2C1,.,/,.,.,/,84
COC(=O)C1=C(c2ccc(F)cc2OCc2ccccc2)C[C@@H]2CC[C@H]1N2C(=O)NC1Cc2ccccc2C1,.,.,.,.,89,.
CCCCn1c(=O)c(C(=O)NCc2ccncc2)c(O)c2ccccc21,.,/,.,/,/,56
COc1ccc(/C=N\N=C(N)N)cc1,.,.,.,.,.,.
O=C1C(=O)c2ccccc2-c2ccccc21,86,104,83,82,?,107
COC(=O)[C@@H]1[C@@H](CO)[C@@H]2Cn3c(ccc(-c4cncnc4)c3=O)[C@H]1N2S(=O)(=O)c1ccccc1C,/,.,/,.,.,/
O=C(O)c1ccc(-[n+]2c(-c3ccccc3)cc(-c3ccccc3)cc2-c2ccccc2)cc1,.,.,.,.,.,.
CCN(CC)c1ccc(N=Cc2c(O)n(CCc3ccc(OC)c(OC)c3)c(=O)[nH]c2=O)cc1,.,51,.,/,.,52

# Screens deposited in PubChem BioAssay by several laboratories.
